Here are results for 24 compounds from PubChem BioAssay (EPA / NIEHS).

Records with an inconclusive call do not appear. Where a structure was tested more than once in an assay, its records may differ in their call. Calls of active or inactive are those of the source. The calls were made as follows: active = hit-call score of the fitted dose curve at least 0.9, where 1 is the maximum; inconclusive = response in the unintended direction; inactive = score below 0.9.

Chain of Glucocorticoid receptor (Homo sapiens) (P04150 whole entry, looked up): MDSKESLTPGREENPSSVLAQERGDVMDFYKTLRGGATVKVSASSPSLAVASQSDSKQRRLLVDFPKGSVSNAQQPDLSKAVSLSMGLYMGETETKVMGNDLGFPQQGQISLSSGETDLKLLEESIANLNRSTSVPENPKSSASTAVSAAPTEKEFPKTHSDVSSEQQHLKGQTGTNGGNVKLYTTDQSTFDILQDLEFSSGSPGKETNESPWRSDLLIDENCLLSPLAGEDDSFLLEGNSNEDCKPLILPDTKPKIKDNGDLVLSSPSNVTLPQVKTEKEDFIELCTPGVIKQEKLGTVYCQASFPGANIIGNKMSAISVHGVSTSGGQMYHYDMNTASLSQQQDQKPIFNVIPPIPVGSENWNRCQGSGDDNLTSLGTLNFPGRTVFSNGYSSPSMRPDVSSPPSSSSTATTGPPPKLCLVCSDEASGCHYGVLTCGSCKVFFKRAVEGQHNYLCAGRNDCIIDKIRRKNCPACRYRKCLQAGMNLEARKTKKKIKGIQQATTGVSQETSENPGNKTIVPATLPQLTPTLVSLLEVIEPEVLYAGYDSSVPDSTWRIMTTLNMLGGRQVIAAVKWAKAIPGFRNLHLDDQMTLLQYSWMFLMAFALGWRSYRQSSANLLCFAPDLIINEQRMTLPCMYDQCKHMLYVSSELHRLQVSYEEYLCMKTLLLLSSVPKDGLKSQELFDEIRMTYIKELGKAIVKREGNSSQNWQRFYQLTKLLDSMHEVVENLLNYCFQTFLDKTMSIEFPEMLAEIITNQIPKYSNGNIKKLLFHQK
Chain of Estrogen receptor (Homo sapiens) + Estrogen receptor beta (Homo sapiens) (P03372 whole entry, looked up, the tested form may be a part): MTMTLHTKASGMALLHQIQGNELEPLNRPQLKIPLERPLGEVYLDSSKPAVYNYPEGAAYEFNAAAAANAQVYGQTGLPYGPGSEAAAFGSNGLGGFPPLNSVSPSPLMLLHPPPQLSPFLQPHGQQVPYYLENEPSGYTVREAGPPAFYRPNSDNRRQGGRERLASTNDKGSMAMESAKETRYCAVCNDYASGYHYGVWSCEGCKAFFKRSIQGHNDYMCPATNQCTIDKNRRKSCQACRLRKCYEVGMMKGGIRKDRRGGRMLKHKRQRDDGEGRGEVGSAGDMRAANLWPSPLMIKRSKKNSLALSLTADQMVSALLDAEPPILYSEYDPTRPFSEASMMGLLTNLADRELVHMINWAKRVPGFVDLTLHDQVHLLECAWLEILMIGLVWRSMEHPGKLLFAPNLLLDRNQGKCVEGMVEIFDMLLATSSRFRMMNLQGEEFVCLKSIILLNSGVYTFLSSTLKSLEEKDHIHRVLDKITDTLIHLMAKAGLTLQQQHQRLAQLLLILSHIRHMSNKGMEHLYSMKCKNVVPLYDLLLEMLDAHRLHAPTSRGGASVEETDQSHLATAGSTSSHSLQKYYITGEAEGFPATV
Chain of Estrogen receptor (Homo sapiens) + Estrogen receptor beta (Homo sapiens) (Q92731 whole entry, looked up, the tested form may be a part): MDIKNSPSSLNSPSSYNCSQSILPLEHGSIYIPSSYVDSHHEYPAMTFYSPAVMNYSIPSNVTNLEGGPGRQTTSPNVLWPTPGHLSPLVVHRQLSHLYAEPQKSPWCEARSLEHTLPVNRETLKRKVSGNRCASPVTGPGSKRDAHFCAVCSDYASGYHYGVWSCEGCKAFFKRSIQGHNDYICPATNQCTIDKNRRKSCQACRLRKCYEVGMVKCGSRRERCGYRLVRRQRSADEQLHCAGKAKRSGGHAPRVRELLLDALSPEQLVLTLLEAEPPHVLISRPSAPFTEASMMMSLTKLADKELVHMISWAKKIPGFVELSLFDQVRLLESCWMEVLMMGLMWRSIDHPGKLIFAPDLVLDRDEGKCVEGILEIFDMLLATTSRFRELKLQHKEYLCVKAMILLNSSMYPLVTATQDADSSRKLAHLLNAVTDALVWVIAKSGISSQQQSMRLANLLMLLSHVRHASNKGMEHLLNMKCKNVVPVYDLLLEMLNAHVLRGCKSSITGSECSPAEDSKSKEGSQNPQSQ
Chain of Estrogen receptor beta (Homo sapiens) (Q92731 whole entry, looked up, the tested form may be a part): as above
Chain of Retinoic acid receptor alpha (Homo sapiens) (P10276 whole entry, looked up): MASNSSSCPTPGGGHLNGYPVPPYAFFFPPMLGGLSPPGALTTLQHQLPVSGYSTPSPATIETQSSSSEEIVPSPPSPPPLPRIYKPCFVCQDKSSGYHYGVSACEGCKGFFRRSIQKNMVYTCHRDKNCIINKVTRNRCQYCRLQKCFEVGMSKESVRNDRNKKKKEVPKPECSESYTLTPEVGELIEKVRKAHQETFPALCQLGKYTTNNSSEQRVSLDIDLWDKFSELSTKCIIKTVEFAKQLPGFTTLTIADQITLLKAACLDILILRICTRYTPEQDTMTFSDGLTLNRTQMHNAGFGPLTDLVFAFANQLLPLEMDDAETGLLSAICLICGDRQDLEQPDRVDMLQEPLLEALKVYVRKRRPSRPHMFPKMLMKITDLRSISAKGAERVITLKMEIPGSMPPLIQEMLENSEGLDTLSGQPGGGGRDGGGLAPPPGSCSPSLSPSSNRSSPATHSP
Chain of PGR (gene 5241) (P06401 whole entry, looked up): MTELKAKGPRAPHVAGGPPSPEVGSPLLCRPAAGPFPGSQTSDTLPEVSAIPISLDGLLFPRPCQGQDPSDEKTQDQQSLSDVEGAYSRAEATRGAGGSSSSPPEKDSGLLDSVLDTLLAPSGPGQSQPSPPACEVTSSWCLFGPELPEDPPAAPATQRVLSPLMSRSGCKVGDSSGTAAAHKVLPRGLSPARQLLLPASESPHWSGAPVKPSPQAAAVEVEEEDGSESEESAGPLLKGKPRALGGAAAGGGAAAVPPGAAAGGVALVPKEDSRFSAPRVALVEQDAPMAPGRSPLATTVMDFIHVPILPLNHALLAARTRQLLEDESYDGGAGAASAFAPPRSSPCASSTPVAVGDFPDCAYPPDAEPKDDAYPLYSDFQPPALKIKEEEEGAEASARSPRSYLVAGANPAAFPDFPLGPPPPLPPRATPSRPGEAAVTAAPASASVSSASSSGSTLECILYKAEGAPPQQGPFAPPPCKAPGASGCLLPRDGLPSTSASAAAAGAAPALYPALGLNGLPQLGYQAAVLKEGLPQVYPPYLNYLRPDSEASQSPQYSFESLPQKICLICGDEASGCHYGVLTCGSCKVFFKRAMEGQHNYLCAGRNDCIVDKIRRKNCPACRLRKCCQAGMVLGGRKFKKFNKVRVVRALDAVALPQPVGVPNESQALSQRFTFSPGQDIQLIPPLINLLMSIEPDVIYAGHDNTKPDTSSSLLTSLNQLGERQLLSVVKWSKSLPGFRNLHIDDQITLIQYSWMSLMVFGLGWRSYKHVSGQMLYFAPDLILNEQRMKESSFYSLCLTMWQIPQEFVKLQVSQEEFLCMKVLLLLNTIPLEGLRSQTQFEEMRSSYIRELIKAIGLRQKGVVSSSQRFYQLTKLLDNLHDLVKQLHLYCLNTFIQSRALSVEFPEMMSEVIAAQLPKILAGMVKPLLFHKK

The target in one assay is Androgen Receptor/SRC-1 Co-activator, AR (gene 367) (UniProt P10275). The assay can be described thus: OT_AR_ARSRC1_0960: Odyssey Thera (OT) 16-hour HEK293T Protein-Complementation Assay for Androgen Receptor/SRC-1 Co-activator (AID 2283353).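 Also: actives raise the signal above DMSO so potency reflects increased AR and SRC-1 complex.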 The gist of the method: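 Endpoint is gain-of-signal N/C fluorescence ratio in the 488 nm channel versus DMSO, from at least 400 cells per image, measured 16 h post-dosing. Cells: HEK293T stably carrying split-Venus AR/SRC-1 complementation constructs.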
Chain of Androgen Receptor/SRC-1 Co-activator, AR (gene 367) (P10275 whole entry, looked up): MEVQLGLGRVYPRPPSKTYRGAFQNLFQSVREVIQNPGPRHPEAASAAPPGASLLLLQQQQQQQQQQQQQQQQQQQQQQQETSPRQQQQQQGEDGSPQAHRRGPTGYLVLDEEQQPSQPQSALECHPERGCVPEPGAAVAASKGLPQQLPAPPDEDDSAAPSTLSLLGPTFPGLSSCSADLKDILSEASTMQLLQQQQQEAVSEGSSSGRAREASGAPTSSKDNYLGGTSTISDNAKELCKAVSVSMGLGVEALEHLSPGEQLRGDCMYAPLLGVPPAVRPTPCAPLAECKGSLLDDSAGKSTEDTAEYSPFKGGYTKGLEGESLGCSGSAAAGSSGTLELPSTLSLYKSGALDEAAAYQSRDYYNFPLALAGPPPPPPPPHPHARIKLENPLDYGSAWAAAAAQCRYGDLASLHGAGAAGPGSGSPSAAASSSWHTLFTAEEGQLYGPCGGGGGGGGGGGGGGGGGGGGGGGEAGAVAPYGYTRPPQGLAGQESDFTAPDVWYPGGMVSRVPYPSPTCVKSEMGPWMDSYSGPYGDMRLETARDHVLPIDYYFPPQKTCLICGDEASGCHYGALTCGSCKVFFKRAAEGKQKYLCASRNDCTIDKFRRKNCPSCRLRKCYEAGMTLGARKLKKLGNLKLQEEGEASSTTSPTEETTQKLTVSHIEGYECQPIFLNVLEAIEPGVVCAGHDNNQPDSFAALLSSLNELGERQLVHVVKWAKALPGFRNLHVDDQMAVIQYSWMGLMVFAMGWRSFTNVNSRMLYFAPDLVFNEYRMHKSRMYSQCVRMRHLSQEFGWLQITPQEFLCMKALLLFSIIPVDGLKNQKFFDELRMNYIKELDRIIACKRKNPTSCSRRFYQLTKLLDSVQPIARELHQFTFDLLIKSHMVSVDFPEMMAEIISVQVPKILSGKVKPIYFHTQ
With `CCON=C(CC)C1=C(O)CC(c2c(C)cc(C)cc2C)CC1=O` (stereo not given), the result was inactive.

In the case of `N#Cc1cc(Br)c(O)c(Br)c1`, the compound was called inactive.

Consider `CC1=C(C(=O)Nc2ccccc2)SCCO1`, for which the result was inactive.

As a reminder, the AC50 is the midpoint of the concentration-response curve, whichever way the signal moves. As to `CS/C(C)=N/OC(=O)N(C)SN(C)C(=O)O/N=C(\C)SC`, the AC50 was 78.2 µM (active).

With `CCCC1COC(Cn2cncn2)(c2ccc(Cl)cc2Cl)O1` (stereo not given), the AC50 is 34.3 µM (active).

In the case of `CO/C=C(/C(=O)OC)c1ccccc1Oc1cc(Oc2ccccc2C#N)ncn1`, the result was inactive.

`CN(C)C(=S)SSC(=S)N(C)C`: the AC50 is 26.2 µM (active).

With `N#Cc1nn(-c2c(Cl)cc(C(F)(F)F)cc2Cl)c(N)c1S(=O)C(F)(F)F` (stereo not given), the AC50 is 22.7 µM (active).

Turning to `Cc1cc(Cl)ccc1OCC(=O)O`, the call was inactive.

Take `CCOC(=O)CC(SP(=S)(OC)OC)C(=O)OCC` (stereo not given): the outcome was inactive.

Regarding `O=C(Nc1ccccc1)Nc1ccnc(Cl)c1`, the outcome was inactive.

`CC(C)Oc1cc(-n2nc(C(C)(C)C)oc2=O)c(Cl)cc1Cl`: the half-maximal activity concentration (AC50) is 31.3 µM (active).

In the case of `Cc1ccc(-c2c(Cl)nc(C#N)n2S(=O)(=O)N(C)C)cc1`, the AC50 is 27.1 µM (active).

`CCCCNC(=O)n1c(NC(=O)OC)nc2ccccc21`: the call was inactive.

In another assay the target is Estrogen receptor (Homo sapiens) + Estrogen receptor beta (Homo sapiens) (UniProt P03372+Q92731). Briefly: OT_ER_ERaERb_1440: Odyssey Thera (OT) 24-hour HEK293T Protein-Complementation Assay for Estrogen Receptor-alpha/-beta Homodimer (AID 2283356).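 Also: heteromer of ER alpha and ER beta binding domains; hits raise reporter fluorescence and both agonists and antagonists give an increase.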 Summed up:
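HEK293T stably expressing a PCA of ER alpha LBD (aa 310-547) and ER beta LBD (aa 263-489). After 24 h compound exposure, mean fluorescence intensity in nucleus (agonists) or nucleus and cytoplasm (antagonists) measured by laser scanning cytometry versus vehicle.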
`CC1=C(C(=O)Nc2ccccc2)SCCO1`: the result was inactive.

Take `CC(C)C1(C)N=C(c2nc3ccccc3cc2C(=O)O)NC1=O` (stereo not given): the result was inactive.

Turning to `CCOc1cc(Oc2ccc(C(F)(F)F)cc2Cl)ccc1[N+](=O)[O-]`, the result was inactive.

With `CS/C(C)=N/OC(=O)N(C)SN(C)C(=O)O/N=C(\C)SC`, the outcome was inactive.

Turning to `CC(C)(C)c1ccc(CSc2cnn(C(C)(C)C)c(=O)c2Cl)cc1`, the outcome was inactive.

In the case of `Cc1c(F)c(F)c(COC(=O)C2C(/C=C(\Cl)C(F)(F)F)C2(C)C)c(F)c1F` (stereo not given), the outcome was inactive.

As to `CO/C=C(/C(=O)OC)c1ccccc1Oc1cc(Oc2ccccc2C#N)ncn1`, the outcome was inactive.

As to `CN(C)C(=S)SSC(=S)N(C)C`, the result was inactive.

For `N#Cc1nn(-c2c(Cl)cc(C(F)(F)F)cc2Cl)c(N)c1S(=O)C(F)(F)F` (stereo not given), the result was inactive.

`CCc1nn(C)c(C(=O)NCc2ccc(C(C)(C)C)cc2)c1Cl`: the outcome was inactive.

Take `N#CC(CCc1ccc(Cl)cc1)(Cn1cncn1)c1ccccc1` (stereo not given): the outcome was inactive.

With `CC(C)Oc1cc(-n2nc(C(C)(C)C)oc2=O)c(Cl)cc1Cl`, the result was inactive.

For `Cc1ccc(-c2c(Cl)nc(C#N)n2S(=O)(=O)N(C)C)cc1`, the outcome was inactive.

Turning to `Oc1ccccc1-c1ccccc1`, the AC50 was 35.7 µM (active) and the result was inactive.

For the compound `CCCCNC(=O)n1c(NC(=O)OC)nc2ccccc21`, the outcome was inactive.

Consider `Fc1ccc(Oc2ccnc3cc(Cl)cc(Cl)c23)cc1`, for which the outcome was inactive.

For `COC(=O)C=C(C)OP(=O)(OC)OC`, the outcome was inactive.

A further assay deals with Estrogen receptor beta (Homo sapiens) (UniProt Q92731). The assay can be described thus: OT_ER_ERbERb_0480: Odyssey Thera (OT) 8-hour HEK293T Protein-Complementation Assay for Estrogen Receptor-beta/-beta Homodimer (AID 2283357).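 Also: active means signal gain over DMSO baseline.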 Summed up:
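Homodimerization of ER-beta LBD measured by protein-fragment complementation in HEK293T; 8 h dosing; fixed, Draq5 counterstain; fluorescence intensity gain over DMSO baseline, positive fitting direction; laser scanning cytometry.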
Consider `CC1=C(C(=O)Nc2ccccc2)SCCO1`, for which the outcome was inactive.

In the case of `CC(C)C1(C)N=C(c2nc3ccccc3cc2C(=O)O)NC1=O` (stereo not given), the outcome was inactive.

Consider `CCOc1cc(Oc2ccc(C(F)(F)F)cc2Cl)ccc1[N+](=O)[O-]`, for which the result was inactive.

Regarding `CS/C(C)=N/OC(=O)N(C)SN(C)C(=O)O/N=C(\C)SC`, the call was inactive.

For the compound `CC(C)(C)c1ccc(CSc2cnn(C(C)(C)C)c(=O)c2Cl)cc1`, the result was inactive.

As for `Cc1c(F)c(F)c(COC(=O)C2C(/C=C(\Cl)C(F)(F)F)C2(C)C)c(F)c1F` (stereo not given), the result was inactive.

For `CN(C)C(=S)SSC(=S)N(C)C`, the compound was called inactive.

`CCc1nn(C)c(C(=O)NCc2ccc(C(C)(C)C)cc2)c1Cl`: the outcome was inactive.

Regarding `N#CC(CCc1ccc(Cl)cc1)(Cn1cncn1)c1ccccc1` (stereo not given), the result was inactive.

Consider `CC(C)Oc1cc(-n2nc(C(C)(C)C)oc2=O)c(Cl)cc1Cl`, for which the outcome was inactive.

Turning to `Cc1ccc(-c2c(Cl)nc(C#N)n2S(=O)(=O)N(C)C)cc1`, the call was inactive.

With `Oc1ccccc1-c1ccccc1`, the AC50 was 57.5 µM (active) and the compound was called inactive.

Take `CCCCNC(=O)n1c(NC(=O)OC)nc2ccccc21`: the result was inactive.

In the case of `Fc1ccc(Oc2ccnc3cc(Cl)cc(Cl)c23)cc1`, the result was inactive.

For `COC(=O)C(C)Oc1ccc(Oc2ccc(Cl)cc2Cl)cc1` (stereo not given), the compound was called inactive.

The next assay has as its target Retinoic acid receptor alpha (Homo sapiens) (UniProt P10276). Briefly: NVS_NR_hRAR_Antagonist: NovaScreen (NVS) Nuclear Receptor Binding Assay for human Retinoic Acid Alpha Receptor Antagonism (RAR) (AID 2283358). The gist of the method:
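Read-out: time-resolved FRET binding signal, 2 h post-dose, cell-free extracted protein. Antagonism scored as signal loss versus DMSO negative control. Primary single-concentration screen at 25 uM in duplicate; concentration series for actives.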
For `CCON=C(CC)C1=C(O)CC(c2c(C)cc(C)cc2C)CC1=O` (stereo not given), the compound was called inactive.

With `CCCC1COC(Cn2cncn2)(c2ccc(Cl)cc2Cl)O1` (stereo not given), the compound was classed as inactive.

As to `CO/C=C(/C(=O)OC)c1ccccc1Oc1cc(Oc2ccccc2C#N)ncn1`, the compound was classed as inactive.

For `N#Cc1nn(-c2c(Cl)cc(C(F)(F)F)cc2Cl)c(N)c1S(=O)C(F)(F)F` (stereo not given), the result was inactive.

The next assay addresses PGR (gene 5241) (UniProt P06401). Briefly: NVS_NR_hPR: NovaScreen (NVS) Nuclear Receptor Binding Assay for human Progestron Receptor (PR) (AID 2283360).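 Also: active means loss of bound radioligand signal versus DMSO baseline.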 Summed up:
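Cell-free radioligand binding using receptor protein extracted from T47D cells, read by scintillation counting 18 hours after dosing. Loss of signal relative to DMSO baseline indicates displacement; primary screen single concentration 25 uM in duplicate, actives followed in concentration series.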
For `CCCC1COC(Cn2cncn2)(c2ccc(Cl)cc2Cl)O1` (stereo not given), the call was inactive.

Consider `CO/C=C(/C(=O)OC)c1ccccc1Oc1cc(Oc2ccccc2C#N)ncn1`, for which the compound was called inactive.

On to `CCOC(=O)CC(SP(=S)(OC)OC)C(=O)OCC` (stereo not given), for which the compound was classed as inactive.

For the compound `CC(C)Oc1cc(-n2nc(C(C)(C)C)oc2=O)c(Cl)cc1Cl`, the compound was classed as inactive.

In another assay the target is Glucocorticoid receptor (Homo sapiens) (UniProt P04150). The assay can be described thus: NVS_NR_hGR: NovaScreen (NVS) Nuclear Receptor Binding Assay for human Glucocorticoid Receptor (GR) (AID 2283363).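 As to AC50: activity is loss of specific radioligand binding signal relative to DMSO.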 The gist of the method:
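Filter scintillation readout of tritiated/iodinated radioligand displaced by test chemical; cell-free extracted protein; 16 h. DMSO = negative control/baseline. Duplicate single-point 25 uM screen, then concentration-response on actives.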
On to `CCCC1COC(Cn2cncn2)(c2ccc(Cl)cc2Cl)O1` (stereo not given), for which the AC50 was 10.5 µM (active).

As to `CO/C=C(/C(=O)OC)c1ccccc1Oc1cc(Oc2ccccc2C#N)ncn1`, the result was inactive.

Consider `CCOC(=O)CC(SP(=S)(OC)OC)C(=O)OCC` (stereo not given), for which the result was inactive.

Turning to `Cc1ccc(-c2c(Cl)nc(C#N)n2S(=O)(=O)N(C)C)cc1`, the call was inactive.
